From PubChem BioAssay (NCI)
About 83,000 compounds went through this panel and 20% of them were active in at least one assay; those are over-represented in the sample as a whole.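 A percent growth of 40 corresponds to 60% growth inhibition; 0 means no net growth; -100 means all cells died. Active threshold: below 10.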 The source made the active and inactive calls.

Tested on: MDA-MB-468 breast
Test: NCI-60 one-dose screen, 48 h (100 = growth as untreated, 0 = no growth, -100 = all killed)
Conditions: 10 µM unless noted

| Structure (SMILES) | growth |
| --- | --- |
| O=c1cc(-c2ccccc2)nc2cc(-c3ccco3)[nH]n12 | -1.48% (active) |
| O=C1NCCc2c1noc2-c1ccccc1 | 99.2% (inactive) |
| N#Cc1cccc(CN2CCC3=C(C2)C(=O)N(Cc2ccc(Cl)cc2)C2=NCCN23)c1 | -14.9% (active) |
| CC(Br)C(OC(=O)c1ccccc1Cl)c1cc2c(cc1Br)OCO2 (stereo unspecified) | 66.4% (inactive) |
| NC1=C(Cl)C(=O)c2ccccc2C1=O | 36.5% (inactive) |
| O=C(Nc1ccc(Cl)c(Cl)c1)Nc1ccc(Cl)c([N+](=O)[O-])c1 | -19% (active) |
| O=C(CSc1nc2sc3c(c2c(=O)n1-c1ccc(Cl)cc1)CCCC3)NNC(=O)Nc1ccc(Cl)c(C(F)(F)F)c1 | -42.4% (active) |
| O=C1C(N2CCOCC2)=C(I)C(=O)c2ncccc21 | 42% (inactive) |
| Clc1ccc(CNc2c3ccccc3nc3ccccc23)cc1 | 29.6% (inactive) |
| CN1C(=O)C2(SCC(C(=O)NCC(=O)OC(C)(C)C)N2C(=O)C2CCCCC2)c2ccccc21 (stereo unspecified) | 104% (inactive) |
| Cc1[nH]c(C2CC(c3ccc(C(F)(F)F)c(F)c3)=NN2c2ccccc2)c(C)c1C(=O)NCC(F)(F)F (stereo unspecified) | 86.5% (inactive) |
| N#CC1(O)CCCCC1 | 108% (inactive) |
| CCC(O)CC(CC)CO (stereo unspecified) | 113% (inactive) |
| CC(=O)N1N=C(c2ccc(F)cc2)CC1c1sc(N(C)Cc2ccccc2)nc1Cl (stereo unspecified) | 98.1% (inactive) |
| COc1ccc(/C=N/NC(=O)CSc2nc(-c3cnccn3)cc(-c3cccs3)c2C#N)cc1 | 83.1% (inactive) |
| CS(=O)(=O)c1cccnn1 | 74% (inactive) |
